The list is not random: actives were taken first. Their share in the collection is about 3.5%.
MITF inh: inhibitors of human MITF. O75030. AlphaScreen MITF homodimerization, bead proximity signal. inhibition, % at 2.6 µM. 650,000 tested, 0.91% active. AID 1259374; in the data active = inhibition above about 50%;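 note: 0% = vehicle wells with protein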
FBW7 activator: activators of human E3 ligase FBW7; Q969H0; AlphaScreen FBW7–phospho-cyclin E peptide binding, activator screen; normalized activity (activation), % at 26.1 µM; 650,000 tested, 0.13% active; AID 1259310; in the data active = normalized activity above about 1.9%;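 note: purified mutant Fbw7 with reduced substrate affinity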
Target sequence (Q969H0 whole entry, looked up): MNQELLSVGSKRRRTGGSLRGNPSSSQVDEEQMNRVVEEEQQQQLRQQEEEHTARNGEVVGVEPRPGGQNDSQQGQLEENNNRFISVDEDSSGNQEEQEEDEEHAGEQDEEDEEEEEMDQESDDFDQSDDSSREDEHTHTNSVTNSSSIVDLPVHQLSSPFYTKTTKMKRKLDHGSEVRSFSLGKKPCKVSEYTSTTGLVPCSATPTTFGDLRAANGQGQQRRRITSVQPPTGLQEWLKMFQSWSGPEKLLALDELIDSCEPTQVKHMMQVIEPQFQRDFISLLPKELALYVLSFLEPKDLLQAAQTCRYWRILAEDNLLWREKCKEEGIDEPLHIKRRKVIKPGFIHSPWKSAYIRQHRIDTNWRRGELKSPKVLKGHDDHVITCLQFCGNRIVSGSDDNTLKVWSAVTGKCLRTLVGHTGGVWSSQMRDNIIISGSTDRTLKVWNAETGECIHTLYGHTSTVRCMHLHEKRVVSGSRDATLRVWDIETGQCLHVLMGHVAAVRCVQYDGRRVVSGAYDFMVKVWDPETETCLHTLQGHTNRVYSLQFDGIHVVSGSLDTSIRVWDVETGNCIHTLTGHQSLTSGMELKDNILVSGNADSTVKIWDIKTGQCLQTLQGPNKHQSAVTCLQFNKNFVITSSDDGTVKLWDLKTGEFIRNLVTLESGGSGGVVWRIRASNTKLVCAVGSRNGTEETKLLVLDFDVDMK
TEAD-YAP inh: TEAD-YAP interaction inhibition. HEK-TIYL cells, TEAD-Gal4/YAP UAS-luciferase luminescence. inhibition, % at 9.12 µM. 640,000 tested, 1.4% active. AID 1259422; in the data active = inhibition above about 32%;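 note: 0% = median of test compound wells and 100% = reference inhibitor wells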
GPR151 activ: activators of human GPR151; Q8TDV0; PathHunter beta-arrestin GPR151 cells, luminescence; activation, % at 11.2 µM; 650,000 tested, 1% active; AID 1508602; in the data active = activation above about 4.9%;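 note: 0% = median of compound wells and 100% = cells with positive control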
MITF inh conf: human MITF inhibition, confirmation; shares compounds with MITF inh; AlphaScreen MITF homodimerization, biotin/His-MITF beads; inhibition, % at 2.6 µM; 4,700 tested, 16% active; AID 1259372;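 active = inhibition above a cutoff derived from the DMSO control wells, cut at about 28% in these data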;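 note: 0% = MITF dimer wells with DMSO only; inhibitors lower the bead chemiluminescence by keeping MITF from dimerizing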
AlphaScreen DR: counter-screen: compounds optically interfering with AlphaScreen; 480 tested, 6% active; IC50, µM; AlphaScreen optical interference counterscreen, cell-free; shares compounds with MITF inh; call rule not given here
AlphaScreen intf2: counter-screen: compounds optically interfering with AlphaScreen; shares compounds with MITF inh; LysRS AlphaScreen counterscreen, signal interference, triplicate; inhibition, % at 2.6 µM; 4,700 tested, 7.6% active; AID 1259376;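 active = inhibition above a cutoff derived from the DMSO control wells, cut at about 30% in these data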
* hit, by the source's call; x = not tested or not shown.

SMILES	MITF inh	FBW7 activator	TEAD-YAP inh	GPR151 activ	MITF inh conf	AlphaScreen intf2	others
COc1cccc(/C=N\NC(=O)CNc2ccc(C)cc2)c1O	-23.6	-0.1	-2.6	-0.3	x	x
CC(C)CC(OC(=O)CN1C(=O)COc2ccccc21)C(=O)NC1CCCCC1 (centres undefined)	1.0	0.1	5.7	0.0	x	x
CCOC(=O)N1CCN(C(=S)Nc2ccc(OCC)cc2)CC1	101.8*	0.0	1.8	-0.8	64.1*	-6.2	AlphaScreen DR=>6.48
O=[N+]([O-])c1ccc(CN2CCCCCC2)s1	3.5	-0.2	9.1	-0.9	x	x
COc1cccc(CN2CCC(N3CC(C)OC(C)C3)CC2)c1OC (centres undefined)	86.5*	-0.1	-5.4	1.2	-22.2	-3.5
Cc1ccc(Cl)cc1NC(=O)CSc1nc2ccc(NC(=O)c3ccc(C(C)(C)C)cc3)cc2s1	-0.2	0.0	14.0	1.5	x	x
CC1=NN(C(=O)c2sc3cc(F)ccc3c2Cl)C(O)(C(F)F)C1 (centres undefined)	5.9	0.2	2.6	-0.1	x	x
O=C1N[C@H](Cc2ccccc2)C(=O)N2CCN(C(=O)NCc3ccccc3)C[C@H]12	68.6*	0.0	7.4	-0.7	63.7*	-6.3	AlphaScreen DR=>6.48
COc1ccc(/C=C(/NC(=O)c2ccccc2Br)C(=O)NCCO)cc1	-21.6	-0.3	6.3	-1.0	x	x
O=C1CC(c2ccccc2)=NO1	56.0*	-0.1	-6.3	-0.9	13.0	12.3
CCN1CCN(Cc2cccc(Oc3ccccc3)c2)CC1	66.4*	0.1	3.4	-1.4	3.7	-3.2
CCc1n[nH]c(=S)n1N=C1CCC(C)CC1 (centres undefined)	59.4*	0.3	2.5	0.5	-0.7	-2.1
O=S(=O)(/C=C/c1ccccc1)N1CCN(CC(O)COc2ccccc2F)CC1 (centres undefined)	59.9*	0.1	2.5	-0.9	2.3	8.0
CC(=O)Nc1ccc(Br)cc1C(=O)OCc1ccc([N+](=O)[O-])cc1	7.7	-0.2	4.2	-0.1	x	x
COc1ccccc1OCC(=O)NCCS(=O)(=O)N1CCN(c2ncccn2)CC1	-25.5	-0.1	4.8	-1.3	x	x
CCN1CCN(CCOc2ccccc2-c2ccccc2)CC1	43.8	-0.2	7.2	-1.8	x	x
O=C(O)C1CCN(C2CCN(Cc3ccccc3)CC2)CC1	74.9*	-0.1	1.0	0.1	11.7	7.0
COc1ccc(C(=O)NC2CCCCC2)cc1S(=O)(=O)N1CCC(C)CC1	66.5*	-0.2	0.5	0.1	10.4	13.2
C=CCn1c(SCC)nnc1-c1ccc([N+](=O)[O-])cc1	8.7	0.1	-0.2	0.6	x	x
Cc1cccc(C(=O)Nc2c3c(nn2-c2ccc(F)cc2)CSC3)c1	53.1*	0.0	-2.7	2.1	34.7*	-3.2	AlphaScreen DR=>5.53
Cc1ccc(C)n1-c1ccc(Cl)c(C(=O)O)c1	0.7	-1.2	-0.2	0.4	x	x
COc1ccc(/C=N/N=C2\NC(=O)C(CC(=O)Nc3ccc(C)cc3)S2)cc1 (centres undefined)	72.6*	0.1	2.9	-0.3	5.7	-4.3
Cc1ccc(C(C)C)c(Oc2ccc(N3C(=O)c4ccc(C(=O)OCC(=O)c5cccc([N+](=O)[O-])c5)cc4C3=O)cc2)c1	4.2	0.1	-24.0	-1.1	x	x
c1ccc(Oc2cccc(CN3CCSCC3)c2)cc1	42.5	0.3	0.5	-0.2	x	x
COc1ccccc1CN[C@H]1C[C@H]2C(=O)N[C@@H](Cc3ccc(O)cc3)C(=O)N2C1	1.6	-0.2	2.6	2.0	x	x
SMILES	MITF inh	FBW7 activator	TEAD-YAP inh	GPR151 activ	MITF inh conf	AlphaScreen intf2	others
CCCN1CCC(N2CCN(c3ccc([N+](=O)[O-])cc3)CC2)CC1	54.7*	0.0	-2.5	0.4	10.6	17.8
CC(C)C[C@H]1NC(=O)[C@H]2CN(C(=O)NC3CCCCC3)CCN2C1=O	73.9*	0.5	11.8	-0.8	40.9*	-6.8	AlphaScreen DR=>6.48
CN1C(=O)[C@H]2CN(C(=O)NC3CCCCC3)CCN2C(=O)[C@@H]1CO	76.4*	-0.2	-0.1	0.4	71.0*	-10.8	AlphaScreen DR=>6.48
CCS(=O)(=O)NCC(c1cccs1)S(=O)(=O)c1ccc(C)cc1 (centres undefined)	85.4*	3.2*	-2.4	3.1	82.5*	4.4	AlphaScreen DR=>6.6
COc1ccc2[nH]c3c(=O)n(CCCCC(=O)NC(C)C)c(=S)[nH]c3c2c1	8.7	0.6	-0.3	0.5	x	x
CCn1c(=O)c2ccccc2n2c(SCC(=O)NC3CCCCC3)nnc12	-5.1	0.2	-1.5	-0.4	x	x
O=C(NCCOc1ccccc1)c1cccc(Nc2ccncc2)n1	-8.2	0.0	-7.8	1.0	x	x
COc1cc2c(-c3ccccc3Cl)nc3c(c(Cc4ccccc4)nn3-c3ccccc3)c2cc1OC	5.5	0.4	-4.6	-0.8	x	x
N#Cc1cccc(S(=O)(=O)Nc2ccccc2F)c1	1.7	-0.1	-1.2	-1.4	x	x
Cc1cc(OCC(=O)Nc2nccs2)ccc1Br	8.0	-0.1	-6.0	-1.7	x	x
CS(=O)(=O)N1CCN(Cc2cccc(Br)c2)CC1	62.9*	-0.3	-11.6	0.9	13.9	15.0
COC(=O)c1cccc(N2C(=O)C3C4CCC(C4=C(C)C)C3C2=O)c1 (centres undefined)	7.9	0.0	0.0	2.2	x	x
Cc1cc(C)c(OCCCNCCN(C)C)c(Br)c1	54.6*	-0.5	0.8	1.7	3.2	20.6
CC1CCCC(C)N1C(=O)c1cc2ccccc2oc1=O (centres undefined)	11.7	-0.1	-14.8	-0.6	x	x
CC(NCCN1CCOCC1)C(=O)Nc1ccccc1 (centres undefined)	97.9*	0.3	-13.8	-0.7	16.2	16.9
Cc1ccnc2nc(C(=O)OCC(=O)c3ccc(S(=O)(=O)N4CCCC4)cc3)nn12	-2.9	0.0	5.8	0.7	x	x
c1ccc(-c2ccccc2OCCN2CCOCC2)cc1	77.8*	-0.1	-2.3	0.7	5.6	3.8
COC(CN(C)S(=O)(=O)c1ccc2c(c1)CCN2C(=O)C1CCC1)OC	1.8	0.0	-11.7	0.2	x	x
O=C(Cn1c(-c2ccccc2)noc1=O)Nc1ccc(N2CCCCCC2)cc1	54.1*	-0.6	12.9	1.4	15.3	16.6
Nc1ncnc(N(c2ccccc2)C2CCCCC2)c1[N+](=O)[O-]	16.2	-0.1	-4.8	0.9	x	x
CNC(=O)c1noc(-c2ccccc2)n1	17.6	-0.2	4.7	0.1	x	x
CN(C(=O)c1nn2c(c1Br)NC(c1ccc(Br)o1)CC2C(F)(F)F)C1CCCCC1 (centres undefined)	-17.6	-0.2	12.2	2.2	x	x
CC1(C)Cc2c(sc3nc(Cc4ccccc4)n(N)c(=O)c23)CO1	-9.0	0.0	-4.2	0.6	x	x
CC(=O)c1cccc(NC(=O)Nc2ccccc2)c1	0.3	0.1	-24.7	-1.4	x	x
Cc1nnc(C)n1/N=C\c1cccc2ccccc12	66.5*	0.0	1.7	0.8	-13.4	-3.7

Bioassay records deposited in PubChem BioAssay by The Scripps Research Institute Molecular Screening Center.
